Data published in PubChem BioAssay AID893 (National Center for Advancing Translational Sciences (NCATS), 2007).
“And” between values parts separate entries of the source, which are not always exact repeats. Equal entries are not always repeated. Among all 75,000 compounds or so, about 5,700 (7.6%) were called active. Roughly 7% stayed inconclusive and do not appear here. For the sample, actives were picked, then their nearest neighbours and some compounds at random. Unmarked numbers belong to inactive results. Calls follow the shape of the dose curve; as a rule, active = well fitted inhibition curve with a large enough effect; inconclusive = small, poorly fitted or top-dose-only effect; inactive = no such curve, though single readings can be large or run the other way.

The compounds below were run against 3-hydroxyacyl-CoA dehydrogenase type-2 (Homo sapiens) (UniProt Q99714) (assay: qHTS Assay for Inhibitors of HSD17B4, hydroxysteroid (17-beta) dehydrogenase 4). Details: recombinant HSD17B10, NADH fluorescence kinetic; series mostly up to 57.1 µM; activity change, negative = inhibition: at the top concentration.
Procedure, shortened: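 Enzyme plus compound, 15 min room temperature; substrate mix added (NAD+ 1 mM, beta-hydroxybutyryl-CoA 90 uM final); plates read kinetically for NADH fluorescence. HADH2 was His-tagged, E. coli-derived, 20 nM.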
% is scaled to controls: 0 for no effect and ±100 for the full control effect; potency is read from the fitted curve at half-maximal effect.
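Also: the protocol describes HADH2 (HSD17B10) and not the HSD17B4 of the title; nearly all actives have a fitted effect of over 70% in size.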

Row | Structure (SMILES) | activity change, negative = inhibition | Potency
1 | Cc1ccc(-c2cc(C(F)(F)F)n3nc(C(=O)N4CCCC4)cc3n2)cc1 | – | 20 µM (active)
2 | N#Cc1c(NC(=O)CCCN2C(=O)c3ccccc3C2=O)oc(-c2ccccc2)c1-c1ccccc1 | 5.71% | –
3 | Cc1nc(Nc2ccc3c(c2)OCCO3)c2nnn(Cc3ccccc3Cl)c2n1 | – | 31.6 µM (active)
4 | CCOC(=O)C1C(=O)C=C(c2ccc(OC)cc2)CC1c1ccco1 (stereo unspecified) | – | 20 µM (active)
5 | CCCCOCCCNC(=O)c1ccccc1OCC | 1.37% | –
6 | Cc1cnc(NC(=O)CSc2nnc(-c3ccccc3)n2Cc2ccccc2)s1 | -0.936% | –
7 | Cc1nc(NC(=O)C23CCC(C)(C(=O)O2)C3(C)C)sc1C (stereo unspecified) | 5.08% | –
8 | CN1CCc2nc(-c3ccccc3)c(-c3ccccc3)cc2C1 | 2.91% [at 11.4 µM] | –
9 | CC12CN3CC(C)(CN(C1)C3c1ccc(Cl)cc1Cl)C2=O (stereo unspecified) | 4.79% | –
10 | CCC1(C)CC(=O)NC1=O (stereo unspecified) | -1.08% | –
11 | CCn1c2c(c3ccc(OC)cc31)CCCC2=O | – | 25.1 µM (active)
12 | CC(=O)N(CC1CCCO1)C1(C(=O)NC2CCCC2)CCCCC1 (stereo unspecified) | 11.9% | –
13 | CSc1ccc(Cl)c(C(=O)OCC(=O)N2CC(C)OC(C)C2)c1 (stereo unspecified) | -18.8% | –
14 | COC(=O)CC1C(C)(C)C(OC(C)=O)C2CC3=C4CC(=O)OC(c5ccoc5)[C@]4(C)CCC3[C@@]1(C)C2=O (stereo partly specified) | -4.16% | –
15 | COc1ccc2oc(=O)c(C(=O)O)cc2c1 | 4.12% | –
16 | COC(=O)[C@@H]1CC[C@H](C)[C@@H](c2ccc(C)cc2)N1C(=O)c1ccc(/C=N\OC[C@@H](O)COCc2ccco2)cc1 | -1.91% [at 11.4 µM] | –
17 | O=C(NCc1ccco1)c1nc2ncccn2n1 | 5.09% | –
18 | COc1ccccc1C(=O)Oc1ccc(N2C(=O)CCC2=O)cc1 | -11.2% | –
19 | CC(C)(C)c1cc(C(=O)NCc2cccnc2)ccn1 | 4.84% | –
20 | CO[C@@H]1COC(=O)C/C=C\[C@H](C)[C@@H](NS(=O)(=O)c2ccc(C)cc2)COC(=O)C/C=C\[C@@H]1C | 2.45% [at 11.4 µM] and 8.54% [at 11.4 µM] | –
21 | Cc1ccc(Cn2ccc(NC(=O)C3C4CCC(C4)C3C(=O)O)n2)cc1 (stereo unspecified) | -2.8% | –
22 | COc1ccccc1Nc1ncc(C(C)=O)c(C)n1 | -1.3% | –
23 | CCOC(=O)c1c(CN2CCOCC2)n(-c2ccccc2)c2ccc(O)cc12 | -11.3% | –
24 | CC(=O)OCC(COC(C)=O)OC(C)=O | 3.21% | –
25 | Cc1ccc(S(=O)(=O)N2C3C=CC(C3)C2C(=O)O)cc1 (stereo unspecified) | 6.36% | –
26 | CCOc1ccccc1NC(=O)c1cc(S(=O)(=O)N2CCC3(CC2)OCCO3)ccc1F | 2.01% | –

Row | Structure (SMILES) | activity change, negative = inhibition | Potency
27 | C=CC(=C)CCC=C(C)C | -4.3% | –
28 | O=c1[nH]c(-c2ccccc2)c(-c2ccccc2)[nH]1 | – | 31.6 µM (active)
29 | Cc1nc2ccc(NC(=O)N3CCC(c4ccccc4)C3)cc2nc1C (stereo unspecified) | – | 25.1 µM (active)
30 | CN(C)CCSS(=O)(=O)O | 8.4% [at 11.4 µM] | –
31 | O=C(Nc1cccc(F)c1)N1CC2(CCN(C(=O)c3cnccn3)CC2)C1 | -2.14% | –
32 | CO[C@H]1COC(=O)[C@@H](OCc2ccccc2)/C=C\[C@H](C)[C@@H](OC)COC(=O)[C@H](OCc2ccccc2)/C=C\[C@@H]1C | -0.999% [at 11.4 µM] | –
33 | CCOC(=O)N1CCC(NC(=O)COc2cc(=O)n(C)c3ccccc23)CC1 | 1.53% | –
34 | O=C(CC1NCCNC1=O)Nc1ccc(Oc2ccccc2)cc1 (stereo unspecified) | 0.426% | –
35 | Nc1cc(=O)nc(SCc2ccccc2)n1Cc1ccco1 | -1.73% | –
36 | COc1cccc(C(=O)c2cc3ccc(O)cc3oc2=O)c1 | -11% | –
37 | CCOc1ccccc1C1C(C(=O)OC)=CN(C)C=C1C(=O)OC | – | 25.1 µM (active)
38 | Cc1ccc(S(=O)(=O)NCc2nc3ccccc3c(=O)n2N)cc1 | -0.665% | –
39 | C=CCn1c(COc2cccc3cccnc23)nnc1SCC(=O)OC | – | 31.6 µM (active)
40 | COc1cccc(-c2cc(NCCc3c[nH]c4ccc(OC)cc34)ncn2)c1 | -5.17% | –
41 | C/C(CCN1CCc2nc(-c3ccccc3)c(-c3ccccc3)cc2C1)=N\O[C@@H](C)c1cn([C@@H]2COC[C@@H]2O)nn1 | 2.35% [at 11.4 µM] | –
42 | CCCCN(C)C(=O)C1CCN(Cc2ccccn2)CC1 | 5.92% | –
43 | Cn1c(=O)n(C)c2cc(C(=O)Nc3ccc4c(c3)OCO4)ccc21 | 5.94% | –
44 | Cc1csc(NC(=O)NC2(C(F)(F)F)Oc3ccccc3O2)n1 | – | 25.1 µM (active)
45 | COC(=O)CNS(=O)(=O)c1ccc(Cc2ccc(S(=O)(=O)NCC(=O)OC)cc2)cc1 | 3.44% | –
46 | COc1ccc(-c2noc(COc3ccc(Cl)c(C)c3)n2)cc1 | -1.03% | –
47 | CCOC(=O)c1cnc(-n2nc(C)cc2C)nc1-n1nc(C)cc1C | -10.5% | –
48 | CC(=O)NCCc1ccc(S(=O)(=O)N(C)C2CCS(=O)(=O)C2)cc1 (stereo unspecified) | – | inactive
49 | O=c1c2ccccc2oc2nc3n(c(=O)c12)CCCS3 | – | 25.1 µM (active)
50 | O=C(Nc1ccccc1N1CCCCC1)c1cccc(F)c1 | -4.57% | –
51 | Cc1ccc(C(CC(=O)O)Nc2nc(N3CCCCC3)nc(N3CCCCC3)n2)cc1 (stereo unspecified) | -1.92% | –
